# According to PubChem BioAssay (NCATS):
# Several values for one entry are separate records, joined by “and”; a condition that tells them apart may be missing. Identical values can stand only once. Unmarked numbers belong to inactive results. Activity calls are given as the source filed them. The call rests on the fitted dose curve; in most records, active means well fitted activation curve with a large enough effect; inconclusive means small, poorly fitted or top-dose-only effect, or effect the other way; inactive means flat fitted curve, though single readings scatter.
# Experiment: Cellular Toxicity (caspase-3) Renal Proximal Tubule (AID 667);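 further: cells exposed to compound for 16 hours at 37 °C before detection; 0% = DMSO basal and 100% = 10 µM staurosporine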
# Conditions: renal proximal tubule cells; at 91.7 µM (top of the series) unless noted
# Excerpt: NIH Chemical Genomics Center [NCGC]
# NIH Molecular Libraries Screening Centers Network [MLSCN]
# National Institutes of Environmental Health Sciences [NIEHS]
# National Toxicology Program [NTP]
# We have developed a 1536-well cell-based assay for quantitative high throughput screening (qHTS) against a number of cell lines to determine in vitro caspase 3/7 activity of small molecules. This particular assay uses the primary kidney proximal tubule cells freshly isolated from rat.
# NCGC Assay Protocol Summary:
# The Caspase-Glo 3/7 assay (Promega) is a homogeneous method to measure caspase-3 and caspase-7 activities in cultured cells. The quantitation of caspase 3/7 activity is based on the cleavage of a peptide-aminoluciferin substrate. After caspase cleaves the substrate the free aminoluciferin is liberated and serves as the substrate of luciferase, which generates the light. The luminescent signal is proportional to the amount of caspase 3/7 activity present.
# Using the Caspase-Glo 3/7 assay, the amount of caspase 3/7 activity was measured in the rat kidney proximal tubule cells with complete culture medium following compound treatment for 16 hours. The assay was performed in opaque white 1536-well plates. In the screen, staurosporine and doxorubicin were used as positive controls. Library compounds were measured for their ability to cause the activation of caspase 3/7 in the cell line, as reflected by an increase in luminescence signal, in a concentration-dependent manner. Data were normalized to the controls for basal activity (DMSO only) and 100% stimulation (10 uM staurosporine). AC50 values were determined from concentration-response data modeled with the standard Hill equation.
# qHTS protocol for caspase 3/7 assay in rat kidney proximal tubule cells
# [Step] [Parameter] [Value] [Description]
# 1. Reagent; 5 uL; 1000 rat kidney proximal tubule cells/well
# 2. Time; 5 hr; 37 °C incubation
# 4. Controls; 23 nL; doxorubicin 7 pM to 100 uM & staurosporine 1.4 pM to 20 uM
# 5. Time; 16 hr; 37 °C incubation
# 6. Reagent; 5 uL; Caspase-Glo 3/7 reagent
# 7. Time; 1 hr; Room Temperature
# 8. Detection; Luminescence; Viewlux plate reader
# Keywords: caspase 3/7, apoptosis, rat kidney proximal tubule cells, luminescence, NTPHTS, NTPHTS_NCGC, NIEHS, EPA, DSSTox, MLSMR, MLSCN, NIH Roadmap, qHTS, NCGC
row,Structure (SMILES),caspase-3 activation
1,C[C@H]1CC[C@@H]2[C@@H](C)[C@H]3[C@H](C[C@H]4[C@@H]5CC=C6CC(O[C@@H]7O[C@H](CO)[C@H](O)[C@H](O[C@@H]8O[C@H](CO)[C@@H](O)[C@H](O)[C@H]8O)[C@H]7O[C@H]7O[C@@H](C)[C@H](O)[C@@H](O)[C@H]7O)CC[C@]6(C)[C@H]5CC[C@]34C)N2C1 (stereo partly specified),5.75%
2,[O]=[Cr](=[O])([OH])[O][Cr](=[O])(=[O])[OH],101% (active)
3,[O]=[Cd],"7.8% [at 91.7 µM, primary cells freshly taken from rat, solvent-only wells 0%, staurosporine 100%]"
4,CCOC(=O)c1ccccc1C(=O)OCC,7.7% and 0.83%
5,O=[N+]([O-])c1ccccc1,0.615%
6,S=C=S,"4.15% [at 91.7 µM, primary cells freshly taken from rat, solvent-only wells 0%, staurosporine 100%]"
7,[Cl-].[Cl-].[Hg+2],-16%
8,C[C@]12CCC(=O)C[C@@H]1CC[C@@H]1[C@@H]2CC[C@]2(C)[C@@H](O)CC[C@@H]12,0.8%
9,Clc1ccccc1Cl,"5.14% [at 91.7 µM, primary cells freshly taken from rat, solvent-only wells 0%, staurosporine 100%]"
10,O=Cc1ccco1,"-8.6% [at 91.7 µM, primary cells freshly taken from rat, solvent-only wells 0%, staurosporine 100%]"
11,O=[N+]([O-])c1ccc(F)c([N+](=O)[O-])c1,-20.3%
12,NNC(N)=O,4.27%
13,CC(C)CCON=O,-0.158%
14,O=C1C=CC(=O)C=C1,4.64%
15,COC1=CC(=O)O[C@@H](/C=C/c2ccccc2)C1,-6.32%
16,COc1ccc2c(c1OC)C(=O)OC2C1c2cc3c(cc2CCN1C)OCO3 (stereo unspecified),-5.84%

row,Structure (SMILES),caspase-3 activation
1,O=C(O)C(Cl)(Cl)Cl,-2.66% and 2.21%
2,CC(C)Nc1ccc(Nc2ccccc2)cc1,"11.6% [at 91.7 µM, primary cells freshly taken from rat, solvent-only wells 0%, staurosporine 100%]"
3,CCCCCl,"1.64% [at 91.7 µM, primary cells freshly taken from rat, solvent-only wells 0%, staurosporine 100%]"
4,CC(C)(C)c1cc(O)ccc1O,-12.4% and -3.67%
5,CCCCCCCCOC(=O)c1ccccc1C(=O)OCCCCCCCC,-2.49%
6,O=CC=O,"-5.02% [at 91.7 µM, primary cells freshly taken from rat, solvent-only wells 0%, staurosporine 100%]"
7,O=C1CCO1,"-9.04% [at 91.7 µM, primary cells freshly taken from rat, solvent-only wells 0%, staurosporine 100%]"
8,Oc1cc(Cl)c(Cl)cc1Cl,4.35%
9,ClC(Cl)(Cl)Cl,5.92% and -10.1%
10,ClCC1CO1 (stereo unspecified),"0.815% [at 91.7 µM, primary cells freshly taken from rat, solvent-only wells 0%, staurosporine 100%]"
11,C=CCN=C=S,"-1.14% [at 91.7 µM, primary cells freshly taken from rat, solvent-only wells 0%, staurosporine 100%]"
12,O=C1C2CC=CCC2C(=O)N1SC(Cl)(Cl)Cl (stereo unspecified),-14.4% and -19.5%
13,O=C/C=C/c1ccccc1,0.729% and 4.55%
14,C[C@H]1CCC[C@H](O)CCCCCc2cc(O)cc(O)c2C(=O)O1,-5.62%
15,ClC=C(Cl)Cl,"-7.81% [at 91.7 µM, primary cells freshly taken from rat, solvent-only wells 0%, staurosporine 100%]"
